The text below walks through data of PubChem BioAssay AID602292 (National Center for Advancing Translational Sciences (NCATS), 2012).

SMILES strings stand for the structures. Out of some 1,300 compounds screened, about 380 (29%) were called active. Roughly 37% stayed inconclusive and do not appear here. Calls follow the shape of the dose curve; as a rule, active = well fitted inhibition curve with a large enough effect; inconclusive = small, poorly fitted or top-dose-only effect; inactive = flat fitted curve, though single readings scatter. Some of the results follow.
% is scaled to controls: 0 for no effect and ±100 for the full control effect; potency is read from the fitted curve at half-maximal effect.

Sequence of Thyrotropin receptor (Homo sapiens) (P16473 whole entry, looked up): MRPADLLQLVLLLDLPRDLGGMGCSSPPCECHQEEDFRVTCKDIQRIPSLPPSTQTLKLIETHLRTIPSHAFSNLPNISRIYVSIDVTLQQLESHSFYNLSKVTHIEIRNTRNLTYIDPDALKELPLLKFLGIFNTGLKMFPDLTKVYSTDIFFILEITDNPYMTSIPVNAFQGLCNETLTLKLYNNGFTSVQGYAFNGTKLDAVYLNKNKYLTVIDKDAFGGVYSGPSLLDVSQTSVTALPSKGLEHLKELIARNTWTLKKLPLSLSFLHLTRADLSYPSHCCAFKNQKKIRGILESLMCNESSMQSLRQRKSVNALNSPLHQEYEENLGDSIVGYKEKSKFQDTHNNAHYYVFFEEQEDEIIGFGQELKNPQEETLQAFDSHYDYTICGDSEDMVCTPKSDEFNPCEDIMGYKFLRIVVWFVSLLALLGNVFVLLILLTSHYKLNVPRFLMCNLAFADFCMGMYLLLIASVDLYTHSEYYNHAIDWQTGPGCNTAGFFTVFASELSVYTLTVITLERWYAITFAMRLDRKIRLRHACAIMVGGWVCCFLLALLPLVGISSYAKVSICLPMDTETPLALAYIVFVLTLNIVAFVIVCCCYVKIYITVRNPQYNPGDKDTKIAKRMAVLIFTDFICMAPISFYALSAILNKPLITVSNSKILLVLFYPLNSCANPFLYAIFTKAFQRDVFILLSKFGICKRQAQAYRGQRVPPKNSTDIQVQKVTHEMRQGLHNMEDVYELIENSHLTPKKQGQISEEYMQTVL

This test deals with Thyrotropin receptor (Homo sapiens) (UniProt P16473). Description: qHTS for antagonists of the Thyroid Stimulation Hormone Receptor: Hit Validation in Primary Screen. Also: nearly all actives have a fitted effect of over 80% in size.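 As to activity change, negative = inhibition: cAMP by competitive HTRF where cellular cAMP lowers the 665 nm FRET signal.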 To be noted: TSHR-expressing cells, cAMP antagonist mode; series mostly up to 58 µM; activity change, negative = inhibition: at the top concentration. In short, it runs like this:
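TSHR-expressing cells were pretreated with compound, then stimulated with TSH at EC80 (4nM final) for 2 hours at 37 deg C. Cellular cAMP measured by competitive HTRF (anti-cAMP cryptate, cAMP-d2) after 30 min at room temperature.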
A general note: Quantitative high-throughput screening tests each substance at several concentrations.
As to `O=C(NCc1ccc(F)cc1)c1ccncc1`, the “activity change, negative = inhibition” value is -3.08% (inactive).

On to `O=c1cc(C(F)(F)F)[nH]c2c(C(F)(F)F)cccc12`, for which the Potency is 2.39 µM (active).

Take `CC(C)(C)NC(=O)C(c1ccc(O)cc1)N(Cc1ccccc1)C(=O)CCC(=O)Nc1nccs1` (stereo unspecified): the “activity change, negative = inhibition” value is -6.86% (inactive). As for `Cn1c(=O)c([N+](=O)[O-])c(Cl)c2ccccc21`, the Potency is 30.1 µM (active). For `Cc1cc(=O)[nH]c(SCC(=O)Nc2ccc(Br)cc2)c1C#N`, the Potency is 7.57 µM (active).

Consider `CN(Cc1ccco1)S(=O)(=O)c1csc(C(N)=O)c1`, for which the “activity change, negative = inhibition” value is -3.34% (inactive). Still for that read-out and setting: then `O=S(=O)(Nc1cccc(-c2ccc(N3CCCCCC3)nn2)c1)c1ccc(F)cc1`, with -6.89% (inactive); and `CCOc1ccccc1/C=C/c1onc(C)c1S(=O)(=O)N1CCC(C(=O)N2CCCCCC2)CC1`, with -7.46% (inactive); and `O=C(NNC(=O)c1n[nH]c(=O)c2ccccc12)c1ccc(Br)cc1`, with -7.52% (inactive). `O=C(NCCc1ccc(Cl)cc1Cl)c1cc([N+](=O)[O-])c[nH]c1=O`: the Potency was 16.9 µM (active). Consider `CC1=NN(C(N)=S)C(=O)C1N=Nc1ccc(Cl)cc1Cl` (stereo unspecified), for which the Potency was 30.1 µM (active). For `Cc1ccc(CCC(=O)NCc2ccccc2)o1`, the “activity change, negative = inhibition” value is -3.92% (inactive).

Take `CCOC(=O)c1c(NC(=O)/C=C/C(=O)O)sc(C)c1-c1ccc(C)c(C)c1`: the Potency was 23.9 µM (active).

Regarding `Brc1ccc(CNc2ccc3ncccc3c2)cc1`, the Potency is 23.9 µM (active). With `O=C(Cn1ncc(Cl)c(Cl)c1=O)N1CCN(S(=O)(=O)c2ccc3ccccc3c2)CC1`, the Potency is 9.53 µM (active).

As for `COc1ccc(-c2cc(-c3nc4ccccn4c3NCc3ccccc3)ccc2OC)cc1`, the Potency was 2.69 µM (active). `Cc1cccc(NC(=S)NCC(C)CSc2ccc(Cl)cc2)c1` (stereo unspecified): the Potency is 30.1 µM (active). For `O=C(c1ccco1)N1N=C(C2CCCCC2)CC1(O)C(F)(F)F` (stereo unspecified), the “activity change, negative = inhibition” value was -1.58% (inactive). As to `Cc1cccc(/C=C/C(=O)c2cc(Br)ccc(=O)c2O)c1`, the Potency is 15.1 µM (active). Take `C/C(=N\NC(=O)c1nnn(-c2nonc2N)c1-c1ccc(Cl)c(Cl)c1)c1ccncc1`: the “activity change, negative = inhibition” value was -2.3% (inactive). Regarding `CC(=O)C1=C(O)C(=O)N(c2ccc(O)cc2)C1c1cccc(F)c1` (stereo unspecified), the “activity change, negative = inhibition” value was -6.31% (inactive). Turning to `Cc1ccccc1NC(=O)Cc1nc(COC(=O)c2cccc([N+](=O)[O-])c2)cs1`, the “activity change, negative = inhibition” value is -2.22% (inactive). On the same count and under the same terms, with `Cc1nc(SCC(=O)N2CCN(c3ccccc3)CC2)n[nH]1` the figure was -6.86% (inactive). Consider `Cc1cccc(NC(=O)C2CCN(S(=O)(=O)c3ccc4c(c3)NC(=O)CO4)CC2)c1`, for which the “activity change, negative = inhibition” value is -1.24% (inactive). As to `CC(C)CC(=O)NC(NC(=S)Nc1sc2c(c1C#N)CCCC2)C(Cl)(Cl)Cl` (stereo unspecified), the Potency was 23.9 µM (active). Same read-out and setting: with `O=C(NC(Nc1nc2ccc([N+](=O)[O-])cc2s1)(C(F)(F)F)C(F)(F)F)c1ccccc1` the figure was 0.953 µM (active); with `COc1ccc(-c2csc(/C(C#N)=C\c3ccc(O)c([N+](=O)[O-])c3)n2)cc1OC`, 1.9 µM (active). Consider `COC(=O)c1ccc(COc2cc(O)c3c(c2)OC(C)(C)CC3=O)cc1`, for which the Potency is 30.1 µM (active).

For `COc1ccc(OCC(=O)NC(=S)Nc2ccc(N3CCOCC3)c(Cl)c2)cc1`, the Potency is 19 µM (active). As for `COCC(=O)N1CCC(n2nccc2NC(=O)c2ccccc2OC)CC1`, the “activity change, negative = inhibition” value was -3.8% (inactive). Regarding `O=C(c1ccc2c(c1)N(Cc1ccccc1)C(=O)c1ccccc1S2)N1CCCC1`, the “activity change, negative = inhibition” value was -8.9% (inactive).
